Data published in PubChem BioAssay (NCI).
Compounds without any hit were thinned out: in the full panel of roughly 79,000, 15% have a hit. Unmarked numbers belong to inactive results. Calls of active or inactive are those of the source. Cut-off read from the data, not from the text of the source: active = growth inhibition above about 70%; inactive = the rest.

What was measured:
[1] = NCI Yeast Anticancer Drug Screen. Data for the rad50 strain (AID 155);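 note: 0% = growth of vehicle-only cultures of the same strain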; details: S. cerevisiae rad50 strain growth inhibition, hits give high values
Method in brief: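 Genetically altered yeast (DNA repair pathway); compound treatment; growth inhibition vs vehicle ctrl.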

[2] = NCI Yeast Anticancer Drug Screen. Data for the mec2-1 strain (AID 157); details: S. cerevisiae mec2-1 strain, hits give high values
Method in brief: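 Test agents were screened against the mec2-1 yeast strain, with defined DNA repair or cell cycle alteration. Growth was scored as inhibition against vehicle-only controls.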

[3] = NCI Yeast Anticancer Drug Screen. Data for the sgs1 mgt1 strain (AID 161);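 note: 0% = growth of cultures given vehicle only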; details: S. cerevisiae sgs1 mgt1 strain, hits give high values
Method in brief: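 Mutant yeast exposed to compound; growth scored against vehicle-only wells.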

[4] = NCI Yeast Anticancer Drug Screen. Data for the cln2 rad14 strain (AID 165);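 note: 0% = growth equal to vehicle treated cultures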; details: S. cerevisiae cln2 rad14 strain, hits give high values
Method in brief: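 Growth of compound-exposed yeast (cln2 rad14 genotype) measured and expressed as inhibition relative to vehicle.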

[5] = NCI Yeast Anticancer Drug Screen. Data for the bub3 strain (AID 167); details: S. cerevisiae bub3 mutant strain, hits give high values
Method in brief: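 Yeast carrying a defined mutation is treated with each compound, and growth is compared with that of vehicle-exposed cells to give inhibition.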

[6] = NCI Yeast Anticancer Drug Screen. Data for the mlh1 rad18 strain (AID 175); details: S. cerevisiae mlh1 rad18 strain growth inhibition, hits give high values
Method in brief: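 In this whole-cell yeast screen, a strain with altered DNA damage repair is challenged with compound, and its growth is measured against matched vehicle-treated controls.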

[7] = at 5.0 µM (retest, dose inferred, filed as 0.5)
[8] = at 50.0 µM (retest, dose inferred, filed as 5.0)

SMILES	growth inhibition [1, 7]	growth inhibition [1, 8]	growth inhibition ([1]; at 50.0 µM)	growth inhibition [2, 7]	growth inhibition [2, 8]	growth inhibition ([2]; at 50.0 µM)	growth inhibition [3, 7]	growth inhibition [3, 8]	growth inhibition ([3]; at 50.0 µM)	growth inhibition [4, 7]	growth inhibition [4, 8]	growth inhibition ([4]; at 50.0 µM)	growth inhibition [5, 7]	growth inhibition [5, 8]	growth inhibition ([5]; at 50.0 µM)	growth inhibition [6, 7]	growth inhibition [6, 8]	growth inhibition ([6]; at 50.0 µM)
Cc1occc1C(=S)Nc1ccc(Cl)c(C(=O)OCC(F)(F)F)c1	23%	92% (active)	92.2% (active)	21%	93% (active)	92.8% (active)	26%	96% (active)	90.8% (active)	21%	97% (active)	88.5% (active)	29%	99% (active)	91.2% (active)	27%	96% (active)	86.8% (active)
CCCCCCCCCCCCCCCCOc1ccc(S(=O)(=O)N/N=c2/sc3ccc(S(=O)(=O)O)cc3n2C)cc1C(=O)O	6%	88% (active)	79.6% (active)	6%	63%	78.7% (active)	0%	76% (active)	76% (active)	16%	62%	40.2%	-3%	83% (active)	68.8%	-13%	88% (active)	73.4% (active)
CCN(CC)C(=O)C(C)OC(C)=O (centres undefined)	-1%	0%	-21.4%	2%	1%	17.6%	2%	-1%	-11.8%	-2%	-3%	-16%	2%	-5%	8.7%	1%	3%	27.1%
O=C(C[n+]1cccc2ccccc21)c1ccc(-c2ccc(C(=O)C[n+]3cccc4ccccc43)cc2)cc1	3%	32%	62.2%	50%	23%	50%	2%	36%	46.5%	2%	24%	31.9%	1%	44%	45.6%	4%	53%	86.3% (active)
CC/C(=C\c1cccc(OC)c1)c1ccncc1	17%	84% (active)	94.7% (active)	12%	92% (active)	94.2% (active)	40%	91% (active)	95.3% (active)	14%	81% (active)	90.3% (active)	35%	89% (active)	94.8% (active)	32%	87% (active)	93.9% (active)
CCCCCCCCCCCCCCCC[N+](C)(C)C(C)c1ccc(OC)cc1 (centres undefined)	98% (active)	98% (active)	90.6% (active)	98% (active)	98% (active)	90.2% (active)	98% (active)	99% (active)	90% (active)	98% (active)	99% (active)	85.8% (active)	98% (active)	98% (active)	92.3% (active)	98% (active)	97% (active)	91.8% (active)
C[n+]1c(-c2ccc(/C=N/Nc3n[nH]c(=S)n3/N=C/c3ccc(-c4cn5ccsc5[n+]4C)cc3)cc2)cn2ccsc21	-14%	97% (active)	97.9% (active)	-2%	97% (active)	94.2% (active)	-4%	96% (active)	95.3% (active)	-6%	94% (active)	93.8% (active)	-29%	98% (active)	96.5% (active)	-2%	97% (active)	93.5% (active)
[Cu+2].[O-]/N=C/c1cccc(O)c1[O-].[O-]/N=C/c1cccc(O)c1[O-]	-16%	99% (active)	93.8% (active)	-14%	99% (active)	96.7% (active)	-14%	99% (active)	96.8% (active)	-12%	98% (active)	94.8% (active)	-20%	99% (active)	97.7% (active)	-4%	98% (active)	94% (active)
CC1([N+](=O)[O-])C(=O)C2(N3CCCCC3)CCCC2C1c1ccccc1 (centres undefined)	3%	10%	15.5%	3%	21%	8.6%	6%	8%	19%	5%	-1%	36.2%	1%	13%	12%	1%	20%	16.5%
CN(C)N=Nc1c(-c2cccs2)n[nH]c1C(F)(F)F	98% (active)	99% (active)	99.4% (active)	99% (active)	100% (active)	99.8% (active)	100% (active)	100% (active)	99.6% (active)	99% (active)	99% (active)	99.5% (active)	99% (active)	99% (active)	99.5% (active)	99% (active)	99% (active)	99.6% (active)
CC(C)COP(=O)(OCC(C)C)C(NS(=O)(=O)c1ccccc1)(C(F)(F)F)C(F)(F)F	4%	11%	63.5%	-12%	-2%	82.7% (active)	7%	-5%	-2.35%	27%	42%	6.85%	-6%	8%	-3.8%	0%	3%	90.2% (active)
CCc1ccc(C)nc1	-1%	-3%	20.9%	1%	-1%	1.05%	3%	0%	1.1%	0%	3%	0.85%	-2%	-5%	98.7% (active)	1%	-2%	-1.05%
C=CCc1cc([N+](=O)[O-])ccc1O	-4%	80% (active)	76.5% (active)	1%	85% (active)	92.1% (active)	-2%	87% (active)	94.6% (active)	-3%	85% (active)	88.7% (active)	3%	85% (active)	92.3% (active)	-4%	93% (active)	90.8% (active)
Nc1cn(C2OC(CC(c3ccccc3)(c3ccccc3)c3ccccc3)C(O)C2O)c(=O)[nH]c1=O (centres undefined)	99% (active)	99% (active)	39%	97% (active)	97% (active)	34.9%	99% (active)	99% (active)	42.1%	96% (active)	96% (active)	37.5%	66%	66%	46.5%	97% (active)	97% (active)	34.6%
NCCSC1(O)C(=O)c2ccccc2C1=O	35%	92% (active)	94.4% (active)	18%	72% (active)	65.7%	-4%	64%	56.1%	-3%	46%	59.3%	-3%	43%	48.5%	0%	70% (active)	75.2% (active)
O=CNc1ccc(Oc2ccc(NC=O)cc2)cc1	-1%	-18%	3.6%	-18%	-19%	6.75%	1%	1%	1.45%	-1%	7%	61.3%	-2%	-15%	-6.45%	17%	-5%	30.6%
O=C(C(/C=N\C(=S)Nc1ccccc1Cl)=C(/O)c1ccccc1)c1ccccc1	86% (active)	99% (active)	99.4% (active)	81% (active)	100% (active)	99% (active)	55%	99% (active)	99.3% (active)	95% (active)	99% (active)	98.4% (active)	99% (active)	99% (active)	99.3% (active)	90% (active)	99% (active)	99.1% (active)
[Pt].c1ccc([PH+](CC[PH+](CC[PH+](c2ccccc2)c2ccccc2)CC[PH+](c2ccccc2)c2ccccc2)c2ccccc2)cc1	54%	96% (active)	89.8% (active)	97% (active)	98% (active)	90.7% (active)	28%	97% (active)	91.7% (active)	27%	97% (active)	89.3% (active)	93% (active)	97% (active)	89.8% (active)	68%	97% (active)	88.7% (active)
